Our source for the Potency values is PubChem BioAssay (Tox21).

SMILES strings stand for the structures. The source made the active and inactive calls. A call without a number means that no potency is given here. The call rests on the fitted dose curve; in most records, active means well fitted activation curve with a large enough effect in the repeat runs; inconclusive means weak or mixed curves; inactive means flat fitted curve, though single readings scatter.

The target in the experiment is KiSS-1 receptor (Homo sapiens) (UniProt Q969F8). The experiment can be described thus: Human kisspeptin (KISS1R) small molecule agonists, calcium flux assay in KISS1R-HEK293 cells (AID 1920064). Conditions: KISS1R-HEK293, calcium flux fluorescence, agonist; series mostly up to 76.8 µM. The source says: National Center for Advancing Translational Sciences [NCATS]
Sequence of KiSS-1 receptor (Homo sapiens) (Q969F8 whole entry, looked up): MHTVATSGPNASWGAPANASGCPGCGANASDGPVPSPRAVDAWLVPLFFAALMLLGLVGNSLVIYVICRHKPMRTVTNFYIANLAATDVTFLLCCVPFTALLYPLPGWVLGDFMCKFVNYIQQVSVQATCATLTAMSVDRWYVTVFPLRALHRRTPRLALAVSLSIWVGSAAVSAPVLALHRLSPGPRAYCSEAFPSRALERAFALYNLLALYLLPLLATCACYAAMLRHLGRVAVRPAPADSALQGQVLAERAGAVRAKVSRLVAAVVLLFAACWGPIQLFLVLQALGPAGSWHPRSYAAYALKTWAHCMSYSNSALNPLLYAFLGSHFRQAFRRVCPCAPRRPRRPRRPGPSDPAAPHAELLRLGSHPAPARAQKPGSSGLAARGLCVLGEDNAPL
Division of Preclinical Innovation [DPI]
U.S. Environmental Protection Agency [EPA]
National Institutes of Environmental Health Sciences [NIEHS]
National Toxicology Program [NTP]
U.S. Food and Drug Administration [FDA]
Kisspeptin and its receptor KISS1R play key roles in mammalian reproduction due to their involvement in the onset of puberty and control of the hypothalamic-pituitary-gonadal axis such as regulates GnRH release from the hypothalamus. The kisspeptin/KISS1R system also plays a direct role in peripheral organs (including the ovary, testis, uterus, and placenta) and is implicated in reproductive diseases such as miscarriage and polycystic ovary syndrome (PCOS). Abnormal KISS1R activity is associated with abnormal puberty, infertility, endometriosis, and hormone-dependent tumors. The KISS1 receptor (KISS1R, also called GPR54), a G-protein-coupled receptor (GPCR), acts (through phospholipase C) to increase intracellular inositol trisphosphate and then release intracellular calcium stores. Cell-based KISS1R-HEK293 assay is using HEK293 cells that have been genetically engineered to express the human KISS1R, which activity can be measured by calcium signaling. A compound/drug can activate (agonist) KISS1R that can be monitored by levels of intracellular calcium.
KISS1R-HEK293 cells developed by Codex Corp contain human KISS1R gene, which was stably integrated into HEK 293 cells. The compound activation can be detected by fluorescence intensity via calcium flux assay. This cell line has been used to screen the Tox21 10K compound library to identify agonists of KISS1R.
KISS1R-Hek293 cells were dispensed at 1500 cells/4uL/well in 1536-well black wall/clear bottom plates using a multidrop dispenser. After the assay plates were incubated at a 37 C/5% CO2 incubator for 18 hours, 4 microL of Calcium Dye Solution was added to each well. The plates were incubated at 37 C for 1 hour. And then 23 nL of compounds dissolved in DMSO, positive controls, or DMSO only was transferred to the assay plate by a pin tool station. The fluorescence intensity in the plates was measured using FDSS 7000EX kinetic plate reader with a filter set of Ex/Em=480/540 for 3 min at 1 sec intervals. Each test compound was measured at 15 concentrations and in triplicates.
A general note: Calcium flux is commonly read through the fluorescence of an indicator in the cells.
Regarding `O=C(CCCCl)c1ccc(F)cc1`, the Potency result was “inactive”. Then `CCCCCOC(=O)c1ccccc1C(=O)OCCCCC`, with “inactive”. The entry for `CNC(=O)Oc1ccccc1C(C)C` is “inactive”; for `Clc1ccc2ccccc2c1` it is “inactive”; for `Clc1ccc(C(OCCN2CCCCC2)c2ccccc2)cc1` (stereo not given) it is “inactive”.

For `CCN(CC)CCOC(=O)C(O)(c1ccccc1)c1ccccc1`, the Potency entry is “inactive”.

As for `C[C@@H](N)[C@@H](O)c1ccccc1`, the Potency result was “inactive”. In the case of `CC(C)(C)NC[C@H](O)c1ccc(O)cc1Cl`, the Potency entry was “inactive”. Then `O=C1CN=C(c2ccccc2)c2cc([N+](=O)[O-])ccc2N1`, with “inactive”; and `O=[N+]([O-])c1cccc2c([N+](=O)[O-])cccc12`, with “inactive”. For the compound `Oc1cc(Cl)c(Cl)c(Cl)c1Cl`, the Potency entry is “inactive”. `Cc1ccccc1OP(=O)(Oc1ccccc1C)Oc1ccccc1C`: the Potency entry was “inactive”. With `C#CC1(O)CCCCC1`, the Potency entry is “inactive”. Then `N#Cc1ccc(N(CC(N)=O)CC(F)(F)F)cc1C(F)(F)F`, with “inactive”; and `CC(O)CCl` (stereo not given), with “inactive”. As to `O=[N+]([O-])c1ccccc1CCl`, the Potency result was “inactive”. Turning to `O.O.O.O.O.O.O.O=S(=O)([O-])[O-].[Co+2]`, the Potency entry was “inactive”. Then `COc1cc(CC(C)N)cc2c1OCO2` (stereo not given), with “inactive”. Regarding `CC(N)=S`, the Potency result is “inactive”.

As for `Clc1ccc(-c2ccc(Cl)c(Cl)c2Cl)c(Cl)c1Cl`, the Potency result is “inactive”. On to `CC(C)CCCCCCCOC(=O)c1ccccc1C(=O)OCCCCCCCC(C)C`, for which the Potency result was “inactive”. Then `C[N+]1(CCF)[C@@H]2CC[C@H]1CC(OC(=O)C(O)(c1ccccc1)c1ccccc1)C2` (stereo not given in full), with “inactive”. As for `O=C1c2ccccc2C(=O)C1C(=O)C(c1ccccc1)c1ccc(Cl)cc1` (stereo not given), the Potency entry is “inactive”.

On to `N#Cc1sc2c(=O)c3ccccc3c(=O)c=2sc1C#N`, for which the Potency entry is “inactive”.

For `CCc1nn(C)c(C(=O)NCc2ccc(C(C)(C)C)cc2)c1Cl`, the Potency entry is “inactive”. With `C=CC(=O)NCNC(=O)C=C`, the Potency entry was “inactive”. Take `CCO[C@H]1O[C@@H]2OC3(C)CC[C@H]4[C@H](C)CC[C@@H]([C@H]1C)[C@@]24OO3`: the Potency result was “inactive”. Consider `O.O.O.O=C([O-])[C@H]([O-])[C@@H]([O-])C(=O)[O-].O=C([O-])[C@H]([O-])[C@@H]([O-])C(=O)[O-].[K+].[K+].[Sb+3].[Sb+3]`, for which the Potency entry is “inactive”. The entry for `COP(=S)(OC)Oc1cc(Cl)c(I)cc1Cl` is “inactive”; for `CC(=O)O[C@H]1CC[C@@]2(C)C(=CC[C@@H]3[C@@H]2CC[C@]2(C)C(=O)CC[C@@H]32)C1` it is “inactive”; for `Nc1ccc2c(c1)Cc1ccccc1-2` it is “inactive”. For the compound `COP(=S)(NC(C)C)Oc1ccc(C)cc1[N+](=O)[O-]` (stereo not given), the Potency entry is “inactive”.

`CC1(C)C(/C=C(\Cl)C(F)(F)F)C1C(=O)OC(C#N)c1cccc(Oc2ccccc2)c1` (stereo not given): the Potency result is “inactive”. Take `CCSCc1ccccc1OC(=O)NC`: the Potency entry is “inactive”. For the compound `CCOc1cc(C(C)(C)C)ccc1C1COC(c2c(F)cccc2F)=N1` (stereo not given), the Potency result was “inactive”. Consider `Oc1cc(Cl)cc(Cl)c1`, for which the Potency result was “inactive”. The entry for `C=COC(C)=O` is “inactive”. Take `COC(=O)c1ccccc1S(=O)(=O)NC(=O)N(C)c1nc(C)nc(OC)n1`: the Potency entry is “inactive”. Turning to `CCC1(CC)C(=O)N=C(O)NC1=O`, the Potency entry is “inactive”. The entry for `Cc1c([N+](=O)[O-])cc2c(c1[N+](=O)[O-])C(C)(C)CC2(C)C` is “inactive”.
